30 compounds from PubChem BioAssay AID686979 (National Center for Advancing Translational Sciences (NCATS), 2013) can be followed below.

Hit rate of the full screen: of about 420,000 compounds, about 50,000 (12%) were called active. Where a call stands in place of a potency, no number is given. Not shown: some 26% with an inconclusive outcome. Calls come from the whole dose curve; as a rule, active = well fitted inhibition curve with a large enough effect; inconclusive = small, poorly fitted or top-dose-only effect; inactive = flat fitted curve, though single readings scatter. This excerpt belongs to a sample that is enriched for actives.
Potency is the fitted concentration of half-maximal effect.

The test is described as follows: qHTS for Inhibitors of human tyrosyl-DNA phosphodiesterase 1 (TDP1): qHTS in cells in presence of CPT. Note: nearly all actives have a fitted effect of over 55% in size. The conditions noted are these: chicken DT40 Tdp1-/-;hTDP1 cells + 20 nM CPT, ATP luminescence, 48 h; series mostly up to 46.2 µM. The method, boiled down:
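Chicken DT40 Tdp1-/- cells complemented with human TDP1, 400 cells/well, exposed to compounds plus 20 nM camptothecin for at least 48 h at 37 C; viability read as ATP content by CellTiter-Glo luminescence.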
With `Cc1c(CN2CCC(n3nccc3NC(=O)CCc3ccccc3)CC2)cnn1C`, the Potency entry is “inactive”.

As to `COc1ccccc1NC(=O)C(C)OC(=O)CC1CCCC1` (stereo not given), the Potency result is “inactive”.

Consider `C=CCNC(=O)CC12CC3CC(C1)CC(CC(=O)NCC=C)(C3)C2`, for which the Potency entry is “inactive”.

Take `COc1ccc(NC(=O)c2cc(-c3ccc(C)o3)nc3ccccc23)cc1`: the Potency result was “inactive”.

Take `COc1cc(CC(=O)N2CCC(n3nccc3NC(=O)C3CC3)CC2)cc(OC)c1OC`: the Potency result was “inactive”.

In the case of `O=C(c1ccc2c(c1)C(=O)N(Cc1ccncc1)C2=O)N1CCN(S(=O)(=O)c2ccc(OC(F)(F)F)cc2)CC1`, the Potency result was “inactive”.

Turning to `CCOc1ccc(NC(=O)CC2C(=O)N(c3cccc(OC)c3)C(=O)N2C2CCCCC2)cc1` (stereo not given), the Potency entry was “inactive”.

With `CCCCn1c(N)c(N(CCOC)C(=O)c2cccc(S(=O)(=O)N3CCCCC3)c2)c(=O)[nH]c1=O`, the Potency entry is “inactive”.

As for `CCC(=O)N1CCc2cc(Br)cc(S(=O)(=O)CCC(=O)NCc3ccccc3OC)c21`, the Potency result is “inactive”.

Regarding `O=C(CN1C(=O)NC2(CCCCC2)C1=O)N1CCN(C(=O)c2cccs2)CC1`, the Potency result is “inactive”.

Consider `CCOc1ccc(N(C)S(=O)(=O)c2cnc[nH]2)cc1`, for which the Potency result is “inactive”.

In the case of `CCCNC(=O)c1cc(C2CCCCN2S(=O)(=O)c2cn(C)cn2)on1` (stereo not given), the Potency result was “inactive”.

For the compound `Cc1cccc(C(=O)NCC(=O)OCC(=O)N2CC3(C)CC2CC(C)(C)C3)c1` (stereo not given), the Potency result is “inactive”.

With `Cc1ccc(S(=O)(=O)N2CCCCC2)cc1NC(=O)c1cccnc1`, the Potency result was “inactive”.

In the case of `COCCN1C(=O)N[C@@H](CCc2ccccc2)[C@H](C(C)=O)[C@H]1C`, the Potency entry was “inactive”.

Consider `CCCOc1ccc(Cc2c(O)nc(N)[nH]c2=O)cc1C`, for which the Potency result is “inactive”.

For the compound `Cc1ccc(CNC(=O)c2cccnc2Cl)cc1`, the Potency result was “inactive”.

On to `COc1cccc(CNC(=O)CSc2c3c(nc4cc(Cl)ccc24)CCCC3)c1`, for which the Potency was 23.1 µM (active).

Consider `COc1ccccc1C(=O)Nn1c(-c2cccs2)nc2ccccc2c1=O`, for which the Potency is 18.4 µM (active).

Take `O=C(NCc1ccco1)/C(=C/c1cccc([N+](=O)[O-])c1)NC(=O)c1ccco1`: the Potency entry was “inactive”.

In the case of `CC(=O)OCC(=O)C1(O)CCC2C3CC(C)C4=CC(=O)CCC4(C)C3C(O)CC21C` (stereo not given), the Potency entry was “inactive”.

Regarding `CCc1ccccc1NC(=S)Nc1cc(OC)c(NC(=O)C(C)C)cc1OC`, the Potency entry is “inactive”.

For the compound `Cc1cc(C)c2nc(N3CCC(C(=O)NCCN4CCOCC4)CC3)sc2c1`, the Potency entry is “inactive”.

As to `O=C(NCCC1CCCCN1S(=O)(=O)c1cccs1)C(=O)Nc1ccc(F)cc1F` (stereo not given), the Potency is 2.91 µM (active).

Turning to `Cc1cc(C)c(C=NNc2nc3c([nH]2)c(=O)n(C)c(=O)n3C)c(C)c1`, the Potency result was “inactive”.

Take `COc1ccc(N(C)S(=O)(=O)c2cccc3nsnc23)cc1`: the Potency result is “inactive”.

As for `COc1ccc(NC(=O)CSc2nncc(=O)n2N)cc1OC`, the Potency result is “inactive”.

Take `CN(C)C(=S)N=c1ssc(=S)n1Cc1ccco1`: the Potency is 1.64 µM (active).

Regarding `O=C(CCNS(=O)(=O)c1ccccc1)NCCCc1ccccc1`, the Potency result was “inactive”.

Regarding `COc1ccc2c(c1)CCc1cnc(-n3ncc(C(=O)NCc4cccnc4)c3C3CC3)nc1-2`, the activity change, negative = growth inhibition is -5.66% [at 9.04 µM] (inactive).
